We go through 7 compounds from PubChem BioAssay (NCI).

Each structure is given as a SMILES string. About 83,000 compounds went through this panel and 20% of them were active in at least one assay; those are over-represented in the sample as a whole.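 Growth was measured after 48 h exposure to one concentration of compound in 96-well plates. Values under 10 count as active.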 Values without a mark were called inactive. The source made the active and inactive calls.

Experiment in all cases: NCI-60 one-dose screen, 48 h (100 = growth as untreated, 0 = no growth, -100 = all killed)
Common to all, as to conditions: 10 µM unless noted

Assay [1] concerns NCI-H23 lung.
The subject of assay [2] is NCI-H226 lung.
Assay [3] has as its system NCI-H322M lung.
Assay [4] has as its system HOP-62 NSCLC.
The test system of assay [5] is NCI-H460 lung.
Assay [6] relates to HOP-92 NSCLC.
Assay [7] has as its system A549/ATCC NSCLC.
Assay [8] concerns 786-0 renal.
Assay [9] has as its system COLO 205 colon.
The subject of assay [10] is DU-145 prostate.
Assay [11] concerns K-562 leukemia.
The subject of assay [12] is MALME-3M melanoma.
In assay [13] the test system is MDA-MB-231 breast.
Assay [14] has as its system RXF 393 renal.
For assay [15], the system named is SF-268 CNS.
Assay [16] relates to SF-295 CNS.
For assay [17], the system named is SF-539 CNS.
In assay [18] the test system is UACC-257 melanoma.
Assay [19] deals with M14 melanoma.

For `N#Cc1c(-c2ccccc2)cc(-c2ccccc2)n(CC(=O)O)c1=O`, the growth in assay [1] is 70.2%; in [2] it was 75.2%; in assay [3], 96.9%; in assay [4] it was 53.8%; in assay [5], 40.7%; in assay [6], 61.7%. The growth was 51.9% in [7]; 62.9% in assay [8]; 68.4% in [9]; 87.5% in assay [10]; 21.1% in assay [11]; 56.2% in [12]. For the same compound, the growth was 60.3% in [13]; 62.3% in assay [14]; 67.2% in [15]; 36.8% in [16]; 66.5% in [17]; 64.4% in assay [18]. Besides, in [19], the growth was 26.3%.
Take `CN1CCN(c2nc3scc(-c4ccccc4)c3c(=O)[nH]2)CC1`: the growth was 100% in assay [1]; 98.6% in assay [2]; 90.3% in assay [3]; 103% in [4]; 108% in assay [5]; 98.5% in assay [6]. The growth in [7] was 99%; in assay [8], 98.3%; in assay [9], 99%; in assay [10], 103%; in assay [11] it was 95.9%; in assay [12] it was 86.4%. For the same compound, the growth in [13] was 92%; in [14], 96.5%; in assay [15], 96.7%; in assay [16], 96.6%; in assay [17], 93.7%; in assay [18] it was 108%. For the same compound, in assay [19], the growth is 97.6%.
In the case of `Cc1sc2nc(NCCc3cccs3)[nH]c(=O)c2c1C`, the growth was 98.5% in assay [1]; 83.2% in assay [2]; 104% in assay [3]; 68.4% in assay [4]; 95.7% in assay [5]; 93.3% in [6]. Further, the growth in assay [7] was 58.7%; in assay [8], 81.6%; in assay [9] it was 91%; in assay [10] it was 94.7%; in [11], 82.5%; in assay [12] it was 98.7%. Moreover, the growth in [13] was 92.5%; in assay [14] it was 78.9%; in assay [15] it was 95.4%; in [16], 82.8%; in assay [17] it was 91.4%; in assay [18], 72%. For the same compound, the growth in assay [19] is 82.9%.
Take `O=C1c2cc3c(cc2-c2c1c1ccc(Cl)cc1c(=O)n2CCCNCCO)OCO3`: the growth in assay [1] was -73% (active); in assay [2] it was -70.9% (active); in [3] it was -84.5% (active); in [4], -81.4% (active); in assay [5], -75.4% (active); in assay [6], -79.4% (active). The growth in assay [7] was -82.2% (active); in [8] it was -81.6% (active); in assay [9], -88.6% (active); in assay [10], -93.7% (active); in [11] it was -78.3% (active); in [12], -84.8% (active). Further, the growth in assay [13] is -79.5% (active); in [14], -78.6% (active); in [15], -76.7% (active); in assay [16] it was -86.9% (active); in assay [17], -84.6% (active); in [18] it was -59% (active). Moreover, the growth in [19] was -83.3% (active).
Consider `C/C(=C\CCc1ccsc1)CC/C=C(\C)CCCN1CCSCC1`, for which the growth is 89.6% in assay [1]; 91.3% in assay [2]; 78.3% in [3]; 99% in [4]; 76.9% in assay [5]; 73.3% in [6]. The growth in [7] was 67.5%; in [8], 102%; in [9], 85.6%; in [10] it was 96.6%; in assay [11], 61.9%; in assay [12], 98.4%. The growth in assay [13] is 85.9%; in [14], 98.1%; in assay [15], 103%; in assay [16], 82%; in assay [17] it was 89.9%; in assay [18], 94.6%. Moreover, the growth in [19] is 96.2%.
As to `COc1ccc(Oc2ccccc2NC(=O)CNC(=O)c2cccc3ccccc23)cc1`, the growth is 36.7% [5 µM] in [1]; 61.4% [5 µM] in assay [2]; 45.5% [5 µM] in [3]; 31.5% [5 µM] in assay [4]; 11.9% [5 µM] in [5]; 52.1% [5 µM] in assay [6]. Moreover, the growth in [7] is 20.8% [5 µM]; in assay [8] it was 30.1% [5 µM]; in [9] it was -20% [5 µM] (active); in assay [10] it was 17.5% [5 µM]; in [11], 8.48% [5 µM] (active); in assay [12], 72.9% [5 µM]. Further, the growth in [13] is 29.4% [5 µM]; in assay [14], 10.3% [5 µM]; in assay [15], 44.1% [5 µM]; in assay [16] it was 13.2% [5 µM]; in assay [17], -21.5% [5 µM] (active); in [18] it was 48.6% [5 µM]. The growth in assay [19] is 12.6% [5 µM].
Consider `C=C1CCC2C(C)(COC(=O)CC)C(OC(=O)CC)CCC2(C)C1C/C=C1/C(=O)OCC1OC(=O)CC` (stereo not drawn), for which the growth in assay [1] was 57.4%; in assay [2], -18.3% (active); in assay [3] it was 75.6%; in assay [4], -17.7% (active); in [5], 79.6%; in [6] it was -9.73% (active). In addition, the growth in assay [7] was 46.1%; in assay [8] it was -97.4% (active); in assay [9] it was -28.1% (active); in [10] it was 28.9%; in assay [11], 2.81% (active); in assay [12], 2.98% (active). The growth in assay [13] is -29.6% (active); in assay [14] it was -97.5% (active); in assay [15] it was 39.4%; in assay [16], 56.7%; in assay [17], -64.3% (active); in [18], 0.936% (active). For the same compound, the growth in assay [19] is -76.8% (active).
